This is a sample that favours compounds with a hit; in the whole collection about 22% have one here.
Shiga inhibitor = A qHTS for Small Molecule Inhibitors of Shiga Toxin; Vero cells, Shiga toxin protein synthesis inhibition reporter; inhibition, % at 38.7 µM; hit rate 9.2% among 290,000; in the data active means inhibition mostly above about 28%, no sharp cut-off; inactive means mostly below about 43%; further: 0% is about no effect
Pf growth 48h = Primary qHTS for delayed death inhibitors of the malarial parasite plastid, 48 hour incubation; AID 504832, 2011; hit rate 5.9% among 310,000; Potency, µM (doses to about 28.7 µM), for the others: at the top dose activity change, negative = inhibition, most hits filed as inhibitors; P. falciparum luciferase growth in erythrocytes, 48 h; further: potency means the concentration at half of the fitted maximal effect; on the % scale 0 is the no-effect control and ±100 the full control effect
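Read-out is firefly luciferase luminescence from an integrated reporter in P. falciparum, so falling signal marks reduced parasite growth. Infected erythrocytes were at 2% hematocrit and 0.1% parasitemia (final) in Albumax-supplemented RPMI 1640.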
Cycloheximide cs = Cycloheximide Counterscreen for Small Molecule Inhibitors of Shiga Toxin. cell reporter, cycloheximide protein synthesis inhibition counterscreen. hit rate 12% among 300,000. AID 2314, 2010. max response, %; in the data active means max response mostly above about 13%, no sharp cut-off; inactive means mostly below about 14%; further: read at 38.3 µM for the half of the compounds with a filed dose; 0% is about no effect
Pf growth 96h = Primary qHTS for delayed death inhibitors of the malarial parasite plastid, 96 hour incubation; P. falciparum luciferase reporter growth, 96 h; Potency, µM (series often up to 28.7 µM), without a hit: at the top dose activity change, negative = inhibition, usual class: inhibitors; hit rate 6.9% among 320,000; AID 504834, 2011; further: potency means the concentration at half of the fitted maximal effect; on the % scale 0 is the no-effect control and ±100 the full control effect
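Delayed-death screen, second-generation endpoint: infected erythrocytes, 2% hematocrit, 0.05% parasitemia final; 96 hours at 37 C, 5% CO2; luciferase detection reagent; luminescence decrease equals reduced growth.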
LmPK inhibitor = qHTS Assay for Inhibitors of Leishmania Mexicana Pyruvate Kinase (LmPK) | Q27686 | purified LmPK, Kinase-Glo ATP luminescence, 1 h | Potency, µM (top dose mostly 57.5 µM), for the others: at the highest dose activity change, negative = inhibition, hits mostly inhibitors | hit rate 0.37% among 290,000; further: potency means the concentration at half of the fitted maximal effect; on the % scale 0 is the no-effect control and ±100 the full control effect
Target sequence (Q27686 whole entry, looked up): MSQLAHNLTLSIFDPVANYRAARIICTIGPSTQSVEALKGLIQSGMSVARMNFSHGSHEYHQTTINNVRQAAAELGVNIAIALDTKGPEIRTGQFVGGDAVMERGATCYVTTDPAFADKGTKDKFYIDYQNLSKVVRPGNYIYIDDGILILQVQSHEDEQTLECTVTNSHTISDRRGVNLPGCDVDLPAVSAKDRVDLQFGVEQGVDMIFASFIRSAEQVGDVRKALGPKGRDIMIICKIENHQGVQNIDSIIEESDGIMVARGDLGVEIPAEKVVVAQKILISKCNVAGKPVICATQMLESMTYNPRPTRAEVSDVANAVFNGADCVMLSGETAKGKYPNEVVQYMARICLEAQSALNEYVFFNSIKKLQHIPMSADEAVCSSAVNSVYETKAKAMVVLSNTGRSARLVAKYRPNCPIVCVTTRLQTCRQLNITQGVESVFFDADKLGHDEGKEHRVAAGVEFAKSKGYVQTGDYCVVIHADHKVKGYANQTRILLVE
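In 50 mM imidazole pH 7.2 with 7 mM MgCl2, LmPK (0.1 nM) turned over PEP (0.5 mM) and ADP (0.1 mM) for 1 h at room temperature. Luciferase read-out of ATP.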
* = called active by the depositor; ! = not confirmed by another sample. Unless noted, the call rests on the fitted dose curve; in most records, active means well fitted inhibition curve with a large enough effect; inconclusive means small, poorly fitted or top-dose-only effect, or another doubt; inactive means no such curve, though single readings can be large or run the other way.

What do the screens show for `Cc1ccc(SCc2cn3cc(Cl)ccc3n2)cc1`?
Shiga inhibitor: 62*; Pf growth 48h: 62%; Cycloheximide cs: 52*; Pf growth 96h: 79%; LmPK inhibitor: 3%

How did O=C(O)c1cccc(N/N=C/c2cccc3ccccc23)c1 do in these assays?
Shiga inhibitor: 165*; Pf growth 48h: 167%; Cycloheximide cs: 74*; Pf growth 96h: 327%; LmPK inhibitor: 4%

What do the screens show for `CCN(CC)CCNC(=O)c1ccc(Sc2ccc(Cl)cc2)c(NC(C)=O)c1`?
Shiga inhibitor: -6; Pf growth 48h: inconclusive; Cycloheximide cs: 3; Pf growth 96h: 16%; LmPK inhibitor: 4%

Results for O=C(NCc1ccccc1)c1ccc(C(=O)N(C2CCCCC2)C2CCCCC2)cc1 ?
Shiga inhibitor: -12; Cycloheximide cs: 1; Pf growth 96h: 9.3µM*; LmPK inhibitor: -14%

How did CCOP(=O)(OCC)c1nc(-c2ccccc2)oc1NCc1ccccc1 do in these assays?
Shiga inhibitor: 7; Pf growth 48h: 7.4µM*; Cycloheximide cs: 0; Pf growth 96h: 2.6µM*; LmPK inhibitor: -1%

What do the screens show for `CCOC(=O)c1sc(NC(=O)CN2C(=O)C3CC=CCC3C2=O)nc1C` (stereo not given)?
Pf growth 48h: -1%; Pf growth 96h: 21%

Results for C/C=C/C=C/C(=O)N1CC[C@]23c4ccccc4N[C@H]4N(C)c5cccc6c5[C@]42CCN([C@H]6C2OC2(C)C)[C@H]13 (stereo not given in full) ?
Shiga inhibitor: -5; Pf growth 48h: 12µM*; Cycloheximide cs: -3; Pf growth 96h: 38%; LmPK inhibitor: 5%

Results for CCOC(=O)c1[nH]c(C)c(C(=O)Nc2ccc(C)c(F)c2)c1C ?
Shiga inhibitor: 1; Pf growth 48h: -11%; Cycloheximide cs: 0; Pf growth 96h: 61%; LmPK inhibitor: -8%

What do the screens show for `CCCc1nnc(NC(=O)CSc2nc3ccccc3[nH]2)s1`?
Shiga inhibitor: 44*; Pf growth 48h: 29%; Cycloheximide cs: 19*; Pf growth 96h: 48%; LmPK inhibitor: 1%

What do the screens show for `COc1ccc(S(=O)(=O)N2CCN(c3nn(C)c(=O)n(C)c3=O)CC2)cc1`?
Pf growth 48h: 4%; Pf growth 96h: inconclusive

How did S=C(NCc1ccco1)Nc1cccc(Cl)c1Cl do in these assays?
Shiga inhibitor: 48; Pf growth 48h: 10%; Cycloheximide cs: 9; Pf growth 96h: 14%; LmPK inhibitor: -1%

Results for CCOC(=O)N1CCN(C(=O)c2noc(C(C)C)c2[N+](=O)[O-])CC1 ?
Shiga inhibitor: -12; Pf growth 48h: inconclusive; Cycloheximide cs: -2; Pf growth 96h: inconclusive; LmPK inhibitor: 0%

How did CCCCn1c(N)c(N(Cc2ccccc2OC)C(=O)CN2C(=O)NC(C)(c3ccccc3)C2=O)c(=O)[nH]c1=O (stereo not given) do in these assays?
Pf growth 48h: -5%; Pf growth 96h: -7%

What do the screens show for `O=C(O)c1nn(CCOc2c(Cl)cccc2Cl)c(=O)c2ccccc12`?
Shiga inhibitor: 10; Pf growth 48h: -2%; Cycloheximide cs: 9; Pf growth 96h: 39%; LmPK inhibitor: 0%

What do the screens show for `CC(=O)c1c(C)nc(-c2ccccc2)nc1NC(=O)Cc1ccccc1`?
Shiga inhibitor: 31; Pf growth 48h: -11%; Cycloheximide cs: 17; Pf growth 96h: 42%; LmPK inhibitor: -1%

Results for COc1cc(/C=C/C(=O)c2ccc(C)c([N+](=O)[O-])c2)cc(OC)c1O ?
Shiga inhibitor: -6; Pf growth 48h: 0%; Cycloheximide cs: -1; Pf growth 96h: -26%; LmPK inhibitor: -3%

Results for O=C(OCc1cc([N+](=O)[O-])cc2c1OCOC2)c1ccccn1 ?
Shiga inhibitor: 35; Pf growth 48h: 8%; Cycloheximide cs: 33*; Pf growth 96h: 48%; LmPK inhibitor: 2%

How did CC(C)(C)c1cc(NS(=O)(=O)c2ccc(Br)s2)no1 do in these assays?
Shiga inhibitor: -6; Pf growth 48h: 11%; Cycloheximide cs: 11; Pf growth 96h: -26%; LmPK inhibitor: -2%

What do the screens show for `Cc1ccc(SCc2cn3c(C)csc3n2)cc1`?
Shiga inhibitor: 74*; Pf growth 48h: 183%; Cycloheximide cs: 44*; Pf growth 96h: inconclusive; LmPK inhibitor: inconclusive

How did NS(=O)(=O)c1ccc(NC(=O)COC(=O)CNC(=O)C23CC4CC(CC(C4)C2)C3)cc1 do in these assays?
Shiga inhibitor: -6; Pf growth 48h: -8%; Cycloheximide cs: -8; Pf growth 96h: 17%; LmPK inhibitor: -2%

What do the screens show for `COc1ccc(OCc2cc(C(=O)N3CCC(OC)CC3)no2)c2ccccc12`?
Shiga inhibitor: 126*; Pf growth 48h: -9%; Cycloheximide cs: 41*; Pf growth 96h: -36%; LmPK inhibitor: -3%

Results for COc1cc(/C=C2\CCC(C3CCCC3)C2=O)ccc1OC(C)C (stereo not given) ?
Shiga inhibitor: 5; Pf growth 48h: 2.1µM*; Cycloheximide cs: -3; Pf growth 96h: inconclusive; LmPK inhibitor: 1%

What do the screens show for `CCOc1ccc(N=C(/C(C(=O)C(=O)N2CCOCC2)=C(\O)c2ccccc2)c2ccccc2)cc1`?
Shiga inhibitor: 62*; Pf growth 48h: 163%; Cycloheximide cs: 53*; Pf growth 96h: -24%; LmPK inhibitor: -14%

Results for CCOCC(=O)Nc1cc(C(=O)NCCc2ccccc2)ccc1Cl ?
Shiga inhibitor: 43*; Pf growth 48h: 108%; Cycloheximide cs: 42*; Pf growth 96h: 79%; LmPK inhibitor: 0%

What do the screens show for `COc1ccc(C(=O)N2CCN(CC(=O)N3CCOCC3)CC2)cc1`?
Shiga inhibitor: 9; Pf growth 48h: 18%; Cycloheximide cs: -1; Pf growth 96h: 4.7µM*!; LmPK inhibitor: -12%

What do the screens show for `Cc1ccnc(NC(=O)c2ccc(Cl)c(S(=O)(=O)N3CCCCC3)c2)c1`?
Pf growth 48h: inconclusive; Pf growth 96h: -10%

What do the screens show for `O=C(NCc1ccccc1)c1cnc(Cl)c(Cl)c1`?
Shiga inhibitor: 20; Pf growth 48h: 26%; Cycloheximide cs: 23*; Pf growth 96h: 29%; LmPK inhibitor: 1%

How did COc1ccc(-c2nn(-c3ccccc3)cc2/C=C/C(=O)NCCCn2ccnc2)cc1OC do in these assays?
Shiga inhibitor: -5; Pf growth 48h: 12µM*; Cycloheximide cs: -6; Pf growth 96h: 10µM*; LmPK inhibitor: 0%

Results for COc1ccc(C2CC(=O)C3=C(C2)NC(C)=C(C(=O)Nc2ccccc2C)C3c2coc3ccc(C)cc3c2=O)cc1OC (stereo not given) ?
Shiga inhibitor: 2; Pf growth 48h: 2.3µM*; Cycloheximide cs: 6; Pf growth 96h: inconclusive; LmPK inhibitor: 4%

How did Cc1nc(NC(=O)CCc2ccccc2)sc1C do in these assays?
Shiga inhibitor: 68*; Pf growth 48h: 55%; Cycloheximide cs: 40*; Pf growth 96h: inconclusive; LmPK inhibitor: -1%

From PubChem BioAssay
